# In the OligoGym collection:
# Legend:
# Assay in all cases: pooled miR-30 sensor sort-seq; sequence = guide strand
# Settings in all cases: shRNA
# CDKN2B = target: CDKN2B
# CDKL2 = target: CDKL2
# CEACAM7 = target: CEACAM7
# Note: reference of the scale not given here.
sequence,measurement,setting,value
TATAATGATCAAGCAACCCTGG,sensor-assay potency score (higher = more potent),CDKN2B,0.0689
TTTCTTTCTTCAACTAAGGAAT,sensor-assay potency score (higher = more potent),CDKL2,-1.1
TGCACCGGTCGGGTGAGAGTGG,sensor-assay potency score (higher = more potent),CDKN2B,-1.46
TGTCGCACCTTCTCCACTAGTC,sensor-assay potency score (higher = more potent),CDKN2B,-0.304
AAACGGTTGACTCCGTTGGGAT,sensor-assay potency score (higher = more potent),CDKN2B,-1.42
TAGTCTGACCTCTGCACCCTGA,sensor-assay potency score (higher = more potent),CDKN2B,-1.07
TGACTCATAGCGGACATTCAGG,sensor-assay potency score (higher = more potent),CEACAM7,-0.817
TATTTCTTAGTCTGACCTCTGC,sensor-assay potency score (higher = more potent),CDKN2B,-0.197
TACTTTTAACTGTAGTTCTTGG,sensor-assay potency score (higher = more potent),CDKL2,-0.4
TAGCATCTGTCGTCGCTTGCAC,sensor-assay potency score (higher = more potent),CDKN2B,-0.163
TAGAGGTCTAACTCTAACAGGG,sensor-assay potency score (higher = more potent),CEACAM7,-0.585
TTTTAGCATCTGTCGTCGCTTG,sensor-assay potency score (higher = more potent),CDKN2B,0.0607
TATTGTCTCTCGACCGTTGTGT,sensor-assay potency score (higher = more potent),CEACAM7,0.904
TTGTCTCTCGACCGTTGTGTGC,sensor-assay potency score (higher = more potent),CEACAM7,-1.35
AGGTACCCTGCAACGTCGCGGT,sensor-assay potency score (higher = more potent),CDKN2B,-1.5
TTCCAGGAGCTGTCGCACCTTC,sensor-assay potency score (higher = more potent),CDKN2B,-0.732
TATATTGTCTCTCGACCGTTGT,sensor-assay potency score (higher = more potent),CEACAM7,-0.124
TTGGAGTGAACGCATCGACTGC,sensor-assay potency score (higher = more potent),CDKN2B,-0.833
TTCATTCACAAGATTTTCTTTT,sensor-assay potency score (higher = more potent),CEACAM7,-0.349
TTTTTCAGCAATCTTTTGGGAA,sensor-assay potency score (higher = more potent),CDKN2B,-0.00426
AACTCTAACAGGGACCACCGTG,sensor-assay potency score (higher = more potent),CEACAM7,-1.13
TCCCGAAACGGTTGACTCCGTT,sensor-assay potency score (higher = more potent),CDKN2B,-1.06
ATATCCTATAATTCGATAGTTG,sensor-assay potency score (higher = more potent),CEACAM7,-1.04
TAATTTACTGCATAAGTGCATC,sensor-assay potency score (higher = more potent),CDKN2B,-0.823
TTTCTTAGTCTGACCTCTGCAC,sensor-assay potency score (higher = more potent),CDKN2B,0.0018
TTTACTGCATAAGTGCATCTAT,sensor-assay potency score (higher = more potent),CDKN2B,0.135
TTAGATAAAGAAACATTTCTGG,sensor-assay potency score (higher = more potent),CDKL2,0.295
AACTTGCTTGTACTGACTCATA,sensor-assay potency score (higher = more potent),CEACAM7,-1.59
TAAAACCACAATATCTTTGTTC,sensor-assay potency score (higher = more potent),CEACAM7,0.0103
ATCATGCACCGGTCGGGTGAGA,sensor-assay potency score (higher = more potent),CDKN2B,-1.72
TAAGAAAATAAAGTCGTTGTGG,sensor-assay potency score (higher = more potent),CDKN2B,0.511
TTTCAGGCAACCTTACTCCAGC,sensor-assay potency score (higher = more potent),CDKL2,-0.594
TTCAACTAAGGAATCATCTTTT,sensor-assay potency score (higher = more potent),CDKL2,0.409
TTTAGCATCTGTCGTCGCTTGC,sensor-assay potency score (higher = more potent),CDKN2B,0.0347
TTTAACTGTAGTTCTTGGGAAA,sensor-assay potency score (higher = more potent),CDKL2,-0.938
TTGACTCCGTTGGGATCCGCGC,sensor-assay potency score (higher = more potent),CDKN2B,-1.43
